Here are results for twelve compounds from PubChem BioAssay (EPA / NIEHS).

Values joined by “and” are separate entries in the source; they are usually repeats but may differ in a detail not shown here. Equal values may be shown once. A structure can be active in one record and inactive in another. Active and inactive are the calls of the source. How the source made its calls: active means hit-call score of the fitted dose curve at least 0.9, where 1 is the maximum; inactive means score below 0.9.

Read-out in this assay: Thrombomodulin, THBD (gene 7056)
Put plainly: BSK_LPS_Thrombomodulin: BioMAP Diversity Plus: LPS Assay for Thrombomodulin Biomarker Activity (AID 2284296). The following applies: primary human HUVEC with PBMC. The protocol:
BSK_LPS is a cell-based, multiplexed-readout assay that uses umbilical vein endothelium and peripheral blood mononuclear cells, a human vascular primary cell co-culture, with measurements taken at 24 hours after chemical dosing in a 96-well plate.BSK_LPS_Thrombomodulin is an assay component measured in the BSK_LPS assay. It measures Thrombomodulin antibody related to regulation of gene expression using ELISA technology.Data from the assay component BSK_LPS_Thrombodulin was analyzed at the endpoint, BSK_LPS_Thrombomodulin, in the positive analysis fitting direction relative to DMSO as the negative control and baseline of activity. Using a type of binding reporter, gain or loss-of-signal activity can be used to understand protein changes. To generalize the intended target to other relatable targets, this assay endpoint is annotated to the 'gpcr' intended target family, where the subfamily is 'rhodopsin-like receptor'.
The levels of cell surface (or secreted, indicated by the prefix "s") biomarker endpoints were measured by ELISA. Overt cytotoxicity to cells in confluent adherent cultures (all systems other than the BT system) was assessed by measuring total protein levels using sulforhodamine B (SRB) staining in parallel cultures at the time of biomarker measurements, indicated as SRB endpoints. For proliferation assays for adherent cell types, individual cell types are cultured at sub-confluence and relative cell numbers quantified by SRB staining at time points optimized for each system (48 h: 3C and CASM3C systems; 72 h: BT and HDF3CGF systems; 96 h: SAg system). SRB was performed by staining cells with 0.1% SRB after fixation with 10% TCA and reading wells at 560 nm.Viability and proliferation of PBMC (T cells) was quantified by Alamar Blue reduction for the SAg and BT systems. For PBMC viability (referred to as PBMC Cytotoxicity within the assay endpoint names), cells were plated (75,000/well in a 96-well plate) and then chemical samples added for 1 h before addition of activators, SEB and TSST-1 (20 ng/mL final concentration each). Cells were incubated for 90 h. Then, Alamar Blue (20 uL/well) (Invitrogen, Cat DAL1100) was added for 6 h, and the plates were read with a fluorescence microplate reader at 546/580 nm (excitation/emission). For PBMC proliferation, cells were plated and activated as above but incubated for only 16 h prior to addition of Alamar Blue. Plates were read after 6 h.
As to `C1CN(CCOCCN2CCOCC2)CCO1`, the outcome was inactive.
Still for that read-out and setting: next, `CCC[Si](OC(C)=O)(OC(C)=O)OC(C)=O`: “inactive”.
Take `Cc1c(C(N)=O)cc([N+](=O)[O-])cc1[N+](=O)[O-]`: the AC50 was 149 nM (active) and the outcome was inactive.
`COc1ccccc1Oc1c(NS(=O)(=O)c2ccc(C(C)(C)C)cc2)nc(-c2ncccn2)nc1OCCO`: the result was inactive.
With `OC(C(F)(F)F)(C(F)(F)F)C(O)(C(F)(F)F)C(F)(F)F`, the result was inactive.
With `CC(C)C1OCCN1CCOC(=O)NCCCCCCNC(=O)OCCN1CCOC1C(C)C` (stereo not drawn), the outcome was inactive.
As for `CCCCC(CC)COC(=O)C=Cc1ccc(OC)cc1` (stereo not drawn), the AC50 is 10.6 µM (active) and 20 µM (active).
With `COc1ccc(C(=O)c2ccccc2O)c(O)c1`, the outcome was inactive.
In the case of `CN(C)Cc1cc(C(C)(C)C)c(O)c(C(C)(C)C)c1`, the outcome was inactive.
For the compound `CC[N+](CC)(CC(=O)Nc1c(C)cccc1C)Cc1ccccc1` (tested in a mixture with another compound), the outcome was inactive.
On to `COc1cc(CNC(=O)CCCC/C=C/C(C)C)ccc1O`, for which the outcome was inactive.
Consider `O=[N+]([O-])c1cc(S(=O)(=O)Nc2ccccc2)ccc1Nc1ccccc1`, for which the AC50 was 20 µM (active) and 28.1 µM (active).

As usually defined, the AC50 is the concentration giving half of the maximal activity seen.
